Experimental data published in PubChem BioAssay AID720569 (National Center for Advancing Translational Sciences (NCATS), 2013).
This is one part of the list. Results filed as inconclusive are left out. Active and inactive are the calls of the source. The call rests on the fitted dose curve; in most records, active means well fitted inhibition curve with a large enough effect; inconclusive means small, poorly fitted or top-dose-only effect; inactive means no such curve, though single readings can be large or run the other way.

Each compound was assayed on pyruvate kinase (Trypanosoma brucei) (assay: qHTS of Trypanosoma Brucei Inhibitors: Confirmatory Assay for Cherry-picked Compounds). Details: recombinant TbPYK, Kinase-Glo ATP luminescence.
From the text: Members of the Trypanosomatidae family of parasitic protozoans cause a spectrum of diseases throughout the tropical and subtropical world. Sleeping sickness, caused by two subspecies of Trypanosoma brucei, is endemic to areas of sub-Saharan Africa, while Chagas' disease, a manifestation of Trypanosoma cruzi infection, is prevalent throughout Central and South America. In addition, many species of Leishmania are responsible for a range of cutaneous and visceral diseases, causing ulcers, destructive lesions and kalaazar, a lethal infection of the viscera. These diseases cause severe public health and economic burdens on populations that are often already caught in a tragic cycle of poverty, poor nutrition and disease. Collectively, parasites of the trypanosomatid family infect 30 million people worldwide (~500 million live in endemic areas), and account for ~130K deaths annually. Existing treatments have developed little in the past 50 years, and suffer from toxicity, poor efficacy and resistance; the goal of this project is to develop lead drugs that will be suitable for entry into pre-clinical trials. […] Glycolysis in axenically cultured T. cruzi, representing the intracellular pathogenic stage, is also essential for these parasites. {Engel, 1987} This project aims to discover and optimize selective inhibitors of the glycolytic enzyme pyruvate kinase (PYK) from Trypanosoma brucei, the parasite that causes sleeping sickness. […] Trypanosomatid PYKs show significant differences from their human counterparts including only 47-50% sequence identity and different allosteric and activation properties.{Callens, 1992} To this end, a qHTS was done against the MLSMR to discover inhibitors. NIH Molecular Libraries Probe Production Network [MLPCN] NIH Chemical Genomics Center [NCGC] Grant: MH095452 PI Name: Malcolm Walkinshaw, University of Edinburgh
Two uL of TbPYK/substrate buffer (columns 1-3, 5-48) are dispensed into Greiner white solid bottom 1536-well assay plates; column 4 receives only TEA buffer as 0x TbPYK controls. Compounds are then transferred via Kalypsys pin tool equipped with 1536-pin array (10 nL slotted pins, V&P Scientific, San Diego, CA). Following addition of compound, 2 uL of ADP (130 uM final concentration, all columns) is added to initiate the reaction. The plates are then incubated at room temperature for 45 minutes. Kinase-Glo Plus reagent is added (3 uL) and plates incubated for 10 minutes, before being transferred to a ViewLux high-throughput CCD imager (PerkinElmer) wherein single end-point measurements of luminescence are acquired using a clear filter. All reagents are diluted in an assay buffer consisting of 50 mM TEA (pH 7.2), 100 mM KCl, 10 mM MgCl2, 0.05% BSA and 0.01% Tween-20. […]
Further: nearly all actives have a fitted effect of over 70% in size.
Potency means the concentration at half of the fitted maximal effect.

SMILES	Potency
O=C(O)CCn1cc(C=C2C(=O)NC(=S)NC2=O)c(-c2cccc(Br)c2)n1	6.31 µM (active)
Cc1ccc2c(c1)=C/C(=C\c1c(O)[nH]c(=O)[nH]c1=O)C(=O)N=2	17.8 µM (active)
COc1ccc(N2C(=O)/C(=C/c3ccco3)C(=O)NC2=S)cc1	14.1 µM (active)
O=C1NC(=O)N(c2ccccc2)C(=O)/C1=C/c1ccc([N+](=O)[O-])s1	8.91 µM (active)
